High-throughput results as filed in PubChem BioAssay.
Anthrax LF inh2: blocks Bacillus anthracis lethal factor protease; P15917; multiplex microsphere protease cleavage assay, LF; inhibition, % at 10 µM; actives 0.12% (n = 360,000); in the data active = inhibition above about 30%; also: plate controls were buffer without enzyme for full effect and enzyme alone for no effect
BoNT-F LC inh: inhibitors of Botulinum neurotoxin F light chain protease | actives 0.22% (n = 360,000) | AID 588497 | inhibition, % at 10 µM | Multiplex microsphere protease cleavage assay, flow cytometry; in the data active = inhibition above about 35%, passing the limit was not always enough; also: plate controls were buffer without enzyme for full effect and enzyme alone for no effect
BoNT-A LC inh2: BoNT A light chain protease inhibition; multiplex microsphere protease substrate cleavage, flow cytometry; inhibition, % at 10 µM; actives 0.17% (n = 360,000); AID 588499; in the data active = inhibition above about 30%; also: plate controls were buffer without enzyme for full effect and enzyme alone for no effect
Autofluor counter: compound fluorescence in toxin protease inhibitor counterscreen | compound autofluorescence counterscreen, microsphere flow cytometry; active compounds read high | fluorescence intensity (concentration not given with the values) | actives 3.1% (n = 360,000) | AID 624483; in the data active = fluorescence intensity above about 16000
BH1578 lux ind: quorum light induction in luxS cqsA deficient V. cholerae; V. cholerae BH1578 lux reporter, luminescence, 6 h; activation, % at 18.7 µM; actives 0.16% (n = 350,000); in the data active = activation mostly above about 9.7%, no sharp cut-off
MazF activator: MazEF (E. coli) toxin RNase activation | P0AE70 | FAM/BHQ RNA-DNA oligo cleavage fluorescence, 5 h | activation, % at 20 µM | actives 0.32% (n = 350,000); in the data active = activation above about 50%
Target sequence (P0AE70 whole entry, looked up): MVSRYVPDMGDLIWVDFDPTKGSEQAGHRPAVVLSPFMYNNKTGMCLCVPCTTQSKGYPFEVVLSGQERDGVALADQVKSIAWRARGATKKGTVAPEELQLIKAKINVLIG
BoNTA LC inh 2: inhibitors of botulinum neurotoxin A light chain protease; shares compounds with BoNT-A LC inh2; multiplex microsphere protease cleavage assay, flow cytometry; inhibition, % at 10 µM; actives 10% (n = 150); AID 602325; in the data active = inhibition above about 24%
Anthrax LF CP2: inhibitors of Bacillus anthracis lethal factor protease; actives 7% (n = 150); AID 602327; inhibition, % at 10 µM; shares compounds with BoNT-A LC inh2; multiplex microsphere protease cleavage assay
BoNT-F LC CP2: blocks botulinum neurotoxin F light chain protease; shares compounds with BoNT-A LC inh2; multiplex microsphere protease cleavage assay, flow cytometry; inhibition, % at 10 µM; actives 7% (n = 150); AID 602336
The depositor's hits bear a star; i = inactive; ? = inconclusive; nt = no result shown. This is a sample that favours compounds with a hit; in the whole collection about 3.9% have one here. Rule as the data show it, unless noted: active = inhibition above about 25%; inactive = the rest.

SMILES	Anthrax LF inh2	BoNT-F LC inh	BoNT-A LC inh2	Autofluor counter	BH1578 lux ind	MazF activator	BoNTA LC inh 2	Anthrax LF CP2	BoNT-F LC CP2
CC(C)C[C@@H](CN1CCC[C@H]1CN1C(=O)C(=O)NC[C@@H]1Cc1ccccc1)N1C[C@H](Cc2ccc(O)cc2)N(CC2CCCCCC2)C(=O)C1=O	-0.6	1.9	0.7	4007	nt	nt	nt	nt	nt
Cc1nc(C)c(N)c(=O)[nH]1	2.4	4.7	-0.8	5291	-0.2	9.3	nt	nt	nt
O[C@@H]1C[C@H](c2ccccc2)N(CC2CCCCC2)C[C@H]1n1cc(C2CC2)nn1	-1.5	-0.7	0.0	3690	i	4.1	nt	nt	nt
Cc1cc2ccccc2n1CCNC(=O)c1ccc(Br)o1	-117.3	-145.1	66.4*	1384	0.1	-29.3	21.0	22.4	-3.0
COc1cccc(C(=O)OCC(=O)c2c[nH]c3ccccc23)c1OC	2.6	7.1	0.8	2872	0.4	-8.6	1.4	-1.4	-1.7
COCCNC(=O)C(C(=O)c1ccc(F)cc1)n1cc(C)ccc1=O (centres undefined)	0.8	-5.0	0.3	3874	-0.3	6.2	nt	nt	nt
Cc1cc2cc(CNC(=O)c3ccc(C)c([N+](=O)[O-])c3)ccc2[nH]1	-68.9	-89.0	64.8*	3000	-1.0	6.4	4.1	3.3	7.9
Cc1cc2ccccc2n1CCNC(=O)Cc1cccc2ccccc12	-124.0	-115.9	55.2*	1162	-0.3	10.9	11.7	10.0	-4.7
COc1ccc(S(=O)(=O)NCc2ccc3c(c2)cc(C)n3C)cc1	-94.5	-108.5	79.4*	1230	-0.6	-16.1	24.2*	13.9	-15.3
COc1ccc(C#Cc2ccc(C3=CC(=O)CC(C)(C)C3=O)cc2)cc1	29.6*	13.1	28.7	3071	i	0.6	15.9	11.1	15.8
Cc1cc(=O)oc2cc(OCCCN3C(=O)c4ccccc4C3=O)ccc12	-0.7	-4.8	0.2	2134	-0.3	-5.2	nt	nt	nt
O=C(CCCCC(=O)NCCCc1ccccc1)NCCCc1ccccc1	-5.4	?	-4.1	4073	0.0	-2.5	nt	nt	nt
CC(=O)Nc1ccc(Oc2ccccc2)cc1	-10.8	-5.0	-2.0	5703	-0.6	-1.2	nt	nt	nt
Cc1ccc(NC(=O)NC2(C(=O)NCc3ccco3)CCCCC2)cc1	5.0	-4.0	0.7	5672	-0.3	9.5	nt	nt	nt
CC1(C(=O)NS(=O)(=O)c2ccccc2Cl)CCN1C(=O)C1CCCCC1 (centres undefined)	-1.5	-10.0	0.1	3908	i	nt	nt	nt	nt
CSc1ccc(C2C(C#N)=C(N)Oc3c2ccc(=O)c2c(C)oc(C)c32)cc1 (centres undefined)	-1.0	-3.2	5.6	4722	-0.5	42.0	nt	nt	nt
COc1ccc(C(=O)OCC(=O)c2c[nH]c3ccccc23)c(OC)c1	-3.2	-5.1	-4.4	8458	-4.2	16.0	2.7	-1.0	1.7
Cc1cc(C)n2nc(S(=O)(=O)N(CC(C)C)CC(C)C)nc2n1	-1.2	-9.2	-1.8	5107	-0.2	6.3	nt	nt	nt
CCC(=O)NCCn1c(C)cc2ccccc21	33.2*	19.8	25.8	5062	-0.2	-9.0	34.0*	1.6	27.8*
O=C(NC1CC1)C1CCN(c2nc3ccccc3s2)CC1	7.8	1.3	3.6	3496	-8.8	2.0	nt	nt	nt
Cc1cc(C(=O)N/N=C/c2c(C)nn(-c3ccccc3)c2C)n[nH]1	nt	nt	nt	nt	-0.7	10.4	nt	nt	nt
Cc1cc2cc(CNS(=O)(=O)c3ccccc3)ccc2n1C	-64.2	-103.4	83.3*	1735	-1.0	-13.8	22.7	14.4	-26.4
O=C(OCC(=O)c1c[nH]c2ccccc12)c1ccc(OC(F)F)cc1	3.9	-5.2	1.8	3716	-1.3	3.6	2.2	2.2	-0.5
Cc1cc2ccccc2n1CCNC(=O)COc1ccccc1	-63.3	-87.7	84.4*	1122	i	-14.9	77.2*	49.7*	-14.0
COc1ccc(C)cc1S(=O)(=O)N(CC(=O)N1CCOCC1)Cc1ccccc1	-1.9	-10.6	-0.4	10848	i	-10.9	nt	nt	nt
SMILES	Anthrax LF inh2	BoNT-F LC inh	BoNT-A LC inh2	Autofluor counter	BH1578 lux ind	MazF activator	BoNTA LC inh 2	Anthrax LF CP2	BoNT-F LC CP2
Fc1ccc(-c2nc3ccc(Br)cn3c2Cc2ccsc2)cc1	24.6	-3.4	32.0*	6185	nt	nt	13.6	11.1	0.2
Cc1cc2ccccc2n1CCNC(=O)C(C)(C)C	12.4	-15.6	96.1*	2350	-0.6	-13.9	10.6	9.6	11.3
CN(C)c1ccc(/C=C2/C[N+](C)(C)C/C(=C/c3ccc(N(C)C)cc3)C2=O)cc1	40.9*	-27.3	85.5*	7292	i	-1.8	47.7*	28.4*	-3.6
Cc1cc(NC(=O)COC(=O)C2CC(=O)N(c3ccccc3)C2)no1 (centres undefined)	-6.0	3.7	1.8	2937	i	-12.4	nt	nt	nt
O=C(COC(=O)C1CCC1)Nc1ccc(Cl)cn1	4.2	-6.5	-0.2	3917	i	6.1	nt	nt	nt
O=C(OCC(=O)c1c[nH]c2ccccc12)c1cccc([N+](=O)[O-])c1	39.2*	-11.5	33.4*	5658	-1.4	7.2	14.5	13.7	-0.4
CCCCNC(=O)c1sc2ncnc(N3CCc4ccccc4C3)c2c1C	-2.7	-4.2	0.3	10137	-1.2	-12.5	nt	nt	nt
O=C(CSc1nc2ccccc2c(=O)n1NC(=O)Cc1ccccc1)NCc1ccco1	-3.0	3.2	0.0	?	-0.2	-7.5	nt	nt	nt
COc1ccc(C(CNC(=O)c2ccc(C)c(S(=O)(=O)N3CCCCC3)c2)N2CCCC2)cc1 (centres undefined)	56.1*	86.3*	22.5	9963	i	6.7	0.6	-0.8	5.0
CCCc1cc(=O)[nH]c(SCC(N)=O)n1	8.3	?	1.8	2684	1.9	1.1	nt	nt	nt
CCc1nnc(NC(=O)CSc2nc(C)c3c(c2C#N)CCCC3)s1	-1.4	-4.7	0.0	10128	i	2.8	nt	nt	nt
